Experimental findings from ChEMBL document CHEMBL3988442, “University of Dundee, Small-Polar-MMV Screening Library” (2021) are described below.

Holding throughout (set-up): scale not given: direction of the effect not stated beside the values
Experiment [1] addresses Protein translocase subunit SecA (Escherichia coli (strain K12)) (UniProt P10408). Put plainly: Assay to Identify E. coli SecA ATPase Inhibitors. The format is functional. The settings on record: 30 µM.
Experiment [2] deals with T1, Ubiquitin-activating enzyme e1, putative (Leishmania donovani (strain BPK282A1)) (UniProt E9BSI1).
T1 sequence (whole entry): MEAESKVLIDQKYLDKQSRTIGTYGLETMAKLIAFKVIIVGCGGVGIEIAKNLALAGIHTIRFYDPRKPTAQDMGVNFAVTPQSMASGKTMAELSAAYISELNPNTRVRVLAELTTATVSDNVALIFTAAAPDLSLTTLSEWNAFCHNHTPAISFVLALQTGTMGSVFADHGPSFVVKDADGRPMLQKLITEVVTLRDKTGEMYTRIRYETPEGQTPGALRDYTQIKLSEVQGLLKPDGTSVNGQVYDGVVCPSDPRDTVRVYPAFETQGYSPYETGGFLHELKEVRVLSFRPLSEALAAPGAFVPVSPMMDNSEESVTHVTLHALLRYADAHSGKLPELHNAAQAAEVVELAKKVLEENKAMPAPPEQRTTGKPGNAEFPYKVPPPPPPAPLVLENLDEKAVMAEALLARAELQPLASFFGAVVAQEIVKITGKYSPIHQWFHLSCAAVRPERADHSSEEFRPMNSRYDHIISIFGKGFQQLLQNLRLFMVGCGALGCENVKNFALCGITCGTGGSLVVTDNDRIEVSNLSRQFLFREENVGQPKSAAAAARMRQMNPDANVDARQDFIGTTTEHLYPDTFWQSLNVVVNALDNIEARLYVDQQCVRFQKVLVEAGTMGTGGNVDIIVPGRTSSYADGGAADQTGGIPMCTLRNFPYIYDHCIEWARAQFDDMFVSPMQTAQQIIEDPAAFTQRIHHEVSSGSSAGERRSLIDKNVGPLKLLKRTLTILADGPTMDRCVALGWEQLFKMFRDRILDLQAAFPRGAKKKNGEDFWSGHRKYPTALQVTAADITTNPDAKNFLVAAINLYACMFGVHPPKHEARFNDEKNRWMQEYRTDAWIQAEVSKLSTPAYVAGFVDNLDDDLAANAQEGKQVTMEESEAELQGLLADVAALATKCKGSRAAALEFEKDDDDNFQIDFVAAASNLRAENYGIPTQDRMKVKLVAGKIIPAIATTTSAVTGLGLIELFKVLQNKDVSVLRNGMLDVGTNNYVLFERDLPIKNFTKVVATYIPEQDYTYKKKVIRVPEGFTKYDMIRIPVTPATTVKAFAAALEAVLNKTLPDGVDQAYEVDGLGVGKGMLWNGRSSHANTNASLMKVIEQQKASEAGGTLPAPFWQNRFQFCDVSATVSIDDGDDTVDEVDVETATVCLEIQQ
Briefly: Leishmania donovani Ubiquitin Activating Enzyme (LdE1). It is filed as functional. The settings on record: 30 µM.

Experiment [3] concerns the target AMP-activated protein kinase, AMPK (Homo sapiens) (UniProt P54646+O43741+P54619+Q9UGJ0+Q9Y478+Q13131+Q9UGI9). Briefly: AMP-dependent Kinase enzyme assay. An in vitro enzyme assay that detects ADP turnover that is directly proportional to AMPK activity. This uses naive AMPK that is activated during the assay with MK-8722. The format is functional. The settings on record: 30 µM.

Experiment [4] concerns the target Sialic acid-binding Ig-like lectin 9 (Homo sapiens) (UniProt Q9Y336). Put plainly: Hs-Siglec9 ALPHAscreen SOP 20170721. Particulars: 10 µM. On the technique in general: Bead proximity is the source of the signal in Alpha formats.
The next experiment concerns Trypanosoma cruzi. Put plainly: Trypanosoma cruzi phosphomannomutase and mannose-1-phosphate guanylyltransferase assay. The format is functional. The settings on record: 10 µM.
Experiment [5] deals with T2, Arginase-2, mitochondrial (Homo sapiens) (UniProt P78540).
T2 sequence (whole entry): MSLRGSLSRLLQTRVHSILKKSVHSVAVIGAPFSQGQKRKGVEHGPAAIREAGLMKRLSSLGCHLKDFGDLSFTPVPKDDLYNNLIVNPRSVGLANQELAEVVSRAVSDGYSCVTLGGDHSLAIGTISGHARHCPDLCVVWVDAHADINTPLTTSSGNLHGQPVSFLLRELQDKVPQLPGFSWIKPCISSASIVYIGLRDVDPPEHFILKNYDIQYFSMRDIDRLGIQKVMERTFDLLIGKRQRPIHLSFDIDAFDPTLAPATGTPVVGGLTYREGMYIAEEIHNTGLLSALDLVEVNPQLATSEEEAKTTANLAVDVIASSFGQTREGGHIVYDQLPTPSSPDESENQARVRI
Put plainly: in vitro enzyme assay to detect the production of urea directly proportional to the activity of Arginase II. Further: in the data most compounds retested in dose-response had high values. It is filed as functional. The settings on record: 33.3 µM.

In experiment [6] the target is T3, Proteasome subunit beta (Trypanosoma cruzi) (UniProt O96673).
T3 sequence (whole entry): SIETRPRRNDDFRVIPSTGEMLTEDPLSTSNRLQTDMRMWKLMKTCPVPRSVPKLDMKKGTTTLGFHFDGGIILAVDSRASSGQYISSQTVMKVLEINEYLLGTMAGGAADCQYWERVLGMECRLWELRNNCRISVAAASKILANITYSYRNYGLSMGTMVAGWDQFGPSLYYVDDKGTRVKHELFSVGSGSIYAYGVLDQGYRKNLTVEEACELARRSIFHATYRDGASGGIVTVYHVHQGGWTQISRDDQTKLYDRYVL
Briefly: Trypanosoma cruzi proteasome chymotrypsin-like activity (TcProtChymo) assay. Further: in the data most compounds retested in dose-response had high values. The format is functional. The settings on record: 9.37 µM.

The species named for a further experiment is Homo sapiens. Briefly: To identify inhibition of the IFN signalling (Jak-Stat) pathway via expression of an eGFP reporter gene under the control of an IFN-stimulated response element (ISRE) containing MxA promoter. The format is functional. Particulars: 30 µM. Background: A reporter such as luciferase makes a cellular process visible.
Experiment [7] deals with T4, Tyrosyl-tRNA synthetase, putative (Trypanosoma cruzi (strain CL Brener)) (UniProt Q4DSP6).
T4 sequence (whole entry): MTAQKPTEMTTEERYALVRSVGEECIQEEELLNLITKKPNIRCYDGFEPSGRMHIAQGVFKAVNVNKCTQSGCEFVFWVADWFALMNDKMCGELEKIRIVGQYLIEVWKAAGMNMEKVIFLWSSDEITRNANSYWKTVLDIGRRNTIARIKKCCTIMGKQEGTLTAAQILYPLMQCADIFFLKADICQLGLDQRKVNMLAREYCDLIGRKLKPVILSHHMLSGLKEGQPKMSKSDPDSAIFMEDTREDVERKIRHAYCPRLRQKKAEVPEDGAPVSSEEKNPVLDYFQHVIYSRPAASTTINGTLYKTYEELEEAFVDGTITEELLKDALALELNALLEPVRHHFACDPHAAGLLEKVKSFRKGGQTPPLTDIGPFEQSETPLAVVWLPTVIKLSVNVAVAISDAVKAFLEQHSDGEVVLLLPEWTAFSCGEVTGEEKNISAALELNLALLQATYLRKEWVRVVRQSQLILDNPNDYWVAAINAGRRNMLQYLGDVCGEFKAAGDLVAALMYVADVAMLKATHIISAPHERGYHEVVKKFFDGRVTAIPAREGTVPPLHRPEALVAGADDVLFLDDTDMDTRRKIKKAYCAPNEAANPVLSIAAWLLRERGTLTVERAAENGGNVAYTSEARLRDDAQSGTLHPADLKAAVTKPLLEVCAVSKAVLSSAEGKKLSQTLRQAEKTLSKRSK
Briefly: Trypanosoma cruzi tyrosyl tRNA synthetase (TcYRS) _High Tyrosine SOP. Further: in the data most compounds retested in dose-response had high values. It is filed as functional. The settings on record: 30 µM.

The target in experiment [8] is T4, Tyrosyl-tRNA synthetase, putative (Trypanosoma cruzi (strain CL Brener)). Briefly: Trypanosoma cruzi tyrosyl tRNA synthetase (TcYRS) SOP. It is filed as functional. Particulars: 30 µM.
Experiment [9] concerns the target Chromo domain-containing protein 1 (Saccharomyces cerevisiae (strain ATCC 204508 / S288c) (Baker's yeast)) (UniProt P32657). Briefly: ScCHD-1 Enzyme Inhibition Assay. Further: in the data most compounds retested in dose-response had high values. It is filed as functional. Particulars: 30 µM.

Molecules are shown by their SMILES. For some of these results: Results with a measured potency or affinity are listed apart.

Sialic acid-binding Ig-like lectin 9 (Homo sapiens), sequence (Q9Y336 whole entry): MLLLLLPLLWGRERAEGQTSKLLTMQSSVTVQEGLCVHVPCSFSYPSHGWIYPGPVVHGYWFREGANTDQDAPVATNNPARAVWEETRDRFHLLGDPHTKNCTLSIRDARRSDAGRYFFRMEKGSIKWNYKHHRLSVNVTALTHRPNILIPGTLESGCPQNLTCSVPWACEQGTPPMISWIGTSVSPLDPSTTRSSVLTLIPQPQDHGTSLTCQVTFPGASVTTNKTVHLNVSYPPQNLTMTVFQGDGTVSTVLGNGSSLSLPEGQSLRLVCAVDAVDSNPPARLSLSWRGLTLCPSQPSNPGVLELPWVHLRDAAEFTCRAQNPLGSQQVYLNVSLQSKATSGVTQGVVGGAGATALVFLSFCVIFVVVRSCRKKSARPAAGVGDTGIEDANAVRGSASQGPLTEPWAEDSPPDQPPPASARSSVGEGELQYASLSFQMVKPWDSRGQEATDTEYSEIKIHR
Chromo domain-containing protein 1 (Saccharomyces cerevisiae (strain ATCC 204508 / S288c) (Baker's yeast)), sequence (P32657 whole entry, the tested form may be a part): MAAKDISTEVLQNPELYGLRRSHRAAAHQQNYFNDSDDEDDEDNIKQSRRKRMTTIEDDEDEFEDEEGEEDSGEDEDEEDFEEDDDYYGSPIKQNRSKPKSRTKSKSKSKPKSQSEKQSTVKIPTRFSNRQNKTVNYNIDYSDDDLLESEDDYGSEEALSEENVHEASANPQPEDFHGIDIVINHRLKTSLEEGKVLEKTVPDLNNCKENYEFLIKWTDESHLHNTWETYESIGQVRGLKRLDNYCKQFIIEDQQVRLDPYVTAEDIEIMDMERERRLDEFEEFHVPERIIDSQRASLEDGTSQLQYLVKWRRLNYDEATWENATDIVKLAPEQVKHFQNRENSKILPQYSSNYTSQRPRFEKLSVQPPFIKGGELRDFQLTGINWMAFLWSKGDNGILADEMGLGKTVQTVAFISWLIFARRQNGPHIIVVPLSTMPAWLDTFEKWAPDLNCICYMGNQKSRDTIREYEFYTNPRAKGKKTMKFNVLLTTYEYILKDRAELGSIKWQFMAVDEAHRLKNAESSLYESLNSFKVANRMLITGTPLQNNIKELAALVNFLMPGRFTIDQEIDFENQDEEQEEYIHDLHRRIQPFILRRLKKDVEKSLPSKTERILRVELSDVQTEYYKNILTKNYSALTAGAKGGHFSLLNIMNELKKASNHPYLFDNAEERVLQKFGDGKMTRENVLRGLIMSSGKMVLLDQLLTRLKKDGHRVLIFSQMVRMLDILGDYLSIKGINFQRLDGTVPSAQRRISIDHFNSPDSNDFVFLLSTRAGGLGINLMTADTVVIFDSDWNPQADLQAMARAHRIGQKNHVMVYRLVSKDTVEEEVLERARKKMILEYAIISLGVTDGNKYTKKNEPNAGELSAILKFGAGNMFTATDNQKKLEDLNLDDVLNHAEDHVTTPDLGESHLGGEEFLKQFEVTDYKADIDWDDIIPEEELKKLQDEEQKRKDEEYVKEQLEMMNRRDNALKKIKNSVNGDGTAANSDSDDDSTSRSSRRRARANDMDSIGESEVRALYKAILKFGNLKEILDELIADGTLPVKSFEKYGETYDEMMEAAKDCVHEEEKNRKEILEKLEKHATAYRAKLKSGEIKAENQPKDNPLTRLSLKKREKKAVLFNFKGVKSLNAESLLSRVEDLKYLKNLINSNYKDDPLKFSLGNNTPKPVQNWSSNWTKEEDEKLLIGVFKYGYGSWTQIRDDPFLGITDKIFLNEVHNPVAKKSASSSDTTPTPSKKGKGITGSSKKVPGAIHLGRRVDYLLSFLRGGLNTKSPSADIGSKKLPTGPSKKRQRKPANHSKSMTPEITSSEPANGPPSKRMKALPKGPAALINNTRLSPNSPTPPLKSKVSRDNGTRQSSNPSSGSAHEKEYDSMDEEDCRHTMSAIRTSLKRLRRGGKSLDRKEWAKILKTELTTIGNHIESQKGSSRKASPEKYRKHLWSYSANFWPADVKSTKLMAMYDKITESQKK
Protein translocase subunit SecA (Escherichia coli (strain K12)), sequence (P10408 whole entry): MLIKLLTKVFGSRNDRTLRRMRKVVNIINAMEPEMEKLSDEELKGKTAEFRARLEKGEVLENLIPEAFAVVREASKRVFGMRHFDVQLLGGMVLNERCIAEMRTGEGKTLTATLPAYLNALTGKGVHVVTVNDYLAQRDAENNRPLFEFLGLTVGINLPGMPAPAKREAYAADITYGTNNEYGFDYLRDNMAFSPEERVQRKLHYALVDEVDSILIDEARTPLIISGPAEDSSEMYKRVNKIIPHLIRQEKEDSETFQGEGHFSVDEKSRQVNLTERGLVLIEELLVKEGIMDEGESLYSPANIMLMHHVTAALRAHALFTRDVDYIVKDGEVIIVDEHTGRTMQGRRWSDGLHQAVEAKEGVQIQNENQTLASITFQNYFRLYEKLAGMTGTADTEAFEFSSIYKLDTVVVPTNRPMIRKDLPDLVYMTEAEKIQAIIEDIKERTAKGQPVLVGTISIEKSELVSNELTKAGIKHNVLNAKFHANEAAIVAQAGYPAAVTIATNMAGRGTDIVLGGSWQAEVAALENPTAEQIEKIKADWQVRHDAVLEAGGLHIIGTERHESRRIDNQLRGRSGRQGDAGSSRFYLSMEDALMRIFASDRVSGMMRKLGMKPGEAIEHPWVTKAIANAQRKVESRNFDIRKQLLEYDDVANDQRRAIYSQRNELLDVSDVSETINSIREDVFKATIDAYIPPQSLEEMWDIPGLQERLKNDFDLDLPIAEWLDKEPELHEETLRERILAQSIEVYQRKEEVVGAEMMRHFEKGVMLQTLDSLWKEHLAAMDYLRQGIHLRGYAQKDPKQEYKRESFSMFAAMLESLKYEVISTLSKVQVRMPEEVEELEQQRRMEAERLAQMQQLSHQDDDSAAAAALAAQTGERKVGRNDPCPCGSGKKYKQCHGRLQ

As for `Cc1ccc(CNC(=O)N2CCCCC2CCNS(C)(=O)=O)cc1` (stereo unspecified), the Percent Effect was -1.58% in [1]; 2.7% in [2]; 2.59% in experiment [3]; -1.08% in [4]; -1.74% with Trypanosoma cruzi; -15.2% in experiment [5]. The Percent Effect in experiment [6] was 12.6%; in the experiment filed under Homo sapiens it was 23.6%; in experiment [7] it was 2.65%; in [8], 2.44%; in [9] it was -4.89%.
Take `COc1ccc(CN2C[C@@H]3COC[C@]3(COc3cccnc3)C2)cc1`: the Percent Effect is -1.95% in experiment [1]; 0% in experiment [2]; 3.5% in experiment [3]; -0.202% in experiment [4]; 3.12% in the experiment with Trypanosoma cruzi; -0.417% in experiment [5]. Besides, the Percent Effect is 4.14% in experiment [6]; -15.2% in the experiment listed under Homo sapiens; 0% in experiment [7]; 6.1% in experiment [8]; -0.593% in [9].
On to `Cc1cnc(CN(C)C2CCN(CC(=O)N(C)c3nccs3)C2)o1` (stereo unspecified), for which the Percent Effect is 2.75% in experiment [1]; 17.7% in experiment [2]; 3.25% in [3]; -2.38% in [4]; -8.4% in the experiment on Trypanosoma cruzi; 0.76% in experiment [5]. Also, the Percent Effect is 13.2% in [6]; 40.8% in the experiment filed under Homo sapiens; 1.48% in experiment [7]; -3.8% in experiment [8]; -6.37% in experiment [9].
Consider `COc1c(CNC2CCOc3ccccc32)c(C(C)C)nn1C` (stereo unspecified), for which the Percent Effect is -0.153% in experiment [1]; -48.6% in experiment [2]; -2.39% in experiment [3]; 7.95% in [4]; 1.58% with Trypanosoma cruzi; 0.924% in experiment [5]. Also, the Percent Effect in experiment [6] is 3.95%; in the experiment filed under Homo sapiens, 0.812%; in experiment [7], 7.92%; in experiment [8] it was 18.3%; in experiment [9] it was -6.55%.
Consider `CN(Cc1ccsc1)C(=O)c1cccc(S(=O)(=O)NC(C)(C)C)c1`, for which the Percent Effect was -1.82% in experiment [1]; 23.4% in [2]; -6.77% in [3]; -1.29% in experiment [4]; 3% in the experiment with Trypanosoma cruzi; -3.56% in [5]. Moreover, the Percent Effect in experiment [6] was 12%; in the experiment listed under Homo sapiens, 18.1%; in experiment [7], 6.8%; in [8], 12.2%; in [9], -7.59%.
As for `COc1nn(C)c2c1CCCN(C(=O)c1cc[nH]n1)C2`, the Percent Effect in [1] is -5.44%; in experiment [2], -5.41%; in experiment [3], 5.53%; in experiment [4] it was 2.19%; in the experiment on Trypanosoma cruzi, -4.4%; in [5], -0.319%. The Percent Effect was 22.3% in experiment [6]; -1.16% in the experiment listed under Homo sapiens; -11.9% in experiment [7]; -12.8% in experiment [8]; 6.55% in experiment [9].
As to `Cn1ccnc1CN1CCCN(C(=O)c2ccc3c(c2)COC3)CC1`, the Percent Effect in experiment [1] is -5.22%; in [2], 18.4%; in experiment [3], 0.632%; in experiment [4], -6.65%; in the experiment with Trypanosoma cruzi, -6.44%; in [5] it was 3.24%. Besides, the Percent Effect in [6] is 7.7%; in the experiment listed under Homo sapiens, -1.32%; in experiment [7], 4.43%; in [8] it was 11.1%; in experiment [9] it was -7.65%.
Consider `CCCOCC(=O)NC1CCc2nc(C)cn2C1` (stereo unspecified), for which the Percent Effect in [1] is -4.43%; in [2], 5.26%; in experiment [3], 8.68%; in [4], 1.69%; in the experiment on Trypanosoma cruzi, -2.04%; in [5], -9.47%. Besides, the Percent Effect in [6] is 17.2%; in the experiment filed under Homo sapiens, 0.806%; in experiment [7] it was 7.45%; in experiment [8], 13%; in [9], -0.543%.
With `Cc1cc(CN2CCN(CC(O)C(C)(C)C)CC2)no1` (stereo unspecified), the Percent Effect in [1] was 0.683%; in experiment [2], 15.2%; in experiment [3], -2.9%; in experiment [4], 10.4%; in the experiment on Trypanosoma cruzi, 4.63%; in experiment [5], 1.52%. For the same compound, the Percent Effect was 4.83% in experiment [6]; 14.7% in the experiment listed under Homo sapiens; 5.42% in [7]; 16.5% in experiment [8]; -5.62% in experiment [9].
In the case of `c1nc2c(c(-c3ccsc3)n1)CCN(Cc1ccoc1)CC2`, the Percent Effect is -1.1% in [1]; -5.41% in [2]; 14.1% in experiment [3]; -1.76% in [4]; -2.15% in the experiment on Trypanosoma cruzi; -1.67% in experiment [5]. For the same compound, the Percent Effect was 5.83% in [6]; 12.5% in the experiment listed under Homo sapiens; -6.93% in [7]; -3.66% in [8]; -0.614% in experiment [9].
For `CN(Cc1ccccc1F)C(=O)CS(=O)(=O)Cc1ccc(Cl)c(Cl)c1`, the Percent Effect was 0.269% in experiment [1]; 10.4% in [2]; 6.8% in experiment [3]; 0.809% in experiment [4]; 2.06% in the experiment on Trypanosoma cruzi; -8.21% in experiment [5]. Also, the Percent Effect in experiment [6] is 4.29%; in the experiment filed under Homo sapiens, 9.03%; in experiment [7], -6.67%; in experiment [8], -296%; in [9] it was -20.3%.
